Results from PubChem BioAssay (EPA / NIEHS).
“And” between values parts separate entries of the source, which are not always exact repeats. Equal values may be shown once. Results filed as inconclusive are left out. Where a structure was tested more than once in an assay, its records may differ in their call. The source made the active and inactive calls. The calls were made as follows, unless noted: active = hit-call score of the fitted dose curve at least 0.9, where 1 is the maximum; inactive = score below 0.9.

How the values were obtained:
[1] = biological target: human RAR-related Orphan Receptor gamma (RORg), RORC (gene 6097) (UniProt P51449); test: ATG_RORg_TRANS: Attagene TRANS-FACTORIAL HepG2 Assay for human RAR-related Orphan Receptor gamma (RORg) (AID 2283011; active = hit-call score of the fitted dose curve at least 0.9, where 1 is the maximum)
Outline: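 HepG2 cells transiently transfected with GAL4-UAS reporter units and chimeric RORg-Gal4 construct; after 24 h chemical exposure, reporter mRNA measured by RT-PCR with fluorescent capillary electrophoresis, gain of signal fitted against DMSO.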

[2] = biological target: Retinoic acid receptor RXR-alpha (Homo sapiens) (UniProt P19793); test: ATG_RXRa_TRANS: Attagene TRANS-FACTORIAL HepG2 Assay for human Retinoid X Receptor alpha (RXRa) (AID 2283012; active = hit-call score of the fitted dose curve at least 0.9, where 1 is the maximum)
Outline: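 Transient transfection of human HepG2 with multiple GAL4-UAS reporter constructs; 24 h compound exposure; total RNA isolated, reverse-transcribed, PCR-amplified, 6-FAM labelled, HpaI-cut, resolved by capillary electrophoresis. Positive-direction fit versus DMSO.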

[3] = biological target: human Retinoid X Receptor beta (RXRb), RXRB (gene 6257) (UniProt P28702); test: ATG_RXRb_TRANS: Attagene TRANS-FACTORIAL HepG2 Assay for human Retinoid X Receptor beta (RXRb) (AID 2283013; active = hit-call score of the fitted dose curve at least 0.9, where 1 is the maximum)
Outline: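 Transfect HepG2 with GAL4-UAS multi-reporter constructs (chimeric NR-Gal4, TRANS format); dose compound 24 h; isolate RNA, RT-PCR, FAM primer extension, HpaI digest; quantify by capillary electrophoresis; positive direction vs DMSO.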

[4] = biological target: human Thyroid Receptor alpha (THRa1), THRA (gene 7067) (UniProt P10827); test: ATG_THRa1_TRANS: Attagene TRANS-FACTORIAL HepG2 Assay for human Thyroid Receptor alpha (THRa1) (AID 2283014; active = hit-call score of the fitted dose curve at least 0.9, where 1 is the maximum)
Outline: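 HepG2 cells transiently transfected with chimeric NR-Gal4 and GAL4-UAS reporter units, dosed 24 h. Reporter mRNA quantified by RT-PCR, fluorescent labeling, HpaI digestion and capillary electrophoresis; gain-of-signal fit versus DMSO.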

[5] = biological target: human Vitamin D Receptor (VDR), VDR (gene 7421) (UniProt P11473); test: ATG_VDR_TRANS: Attagene TRANS-FACTORIAL HepG2 Assay for human Vitamin D Receptor (VDR) (AID 2283022; active = hit-call score of the fitted dose curve at least 0.9, where 1 is the maximum)
Outline: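 HepG2 cells were transiently transfected with GAL4-UAS reporter units and a chimeric VDR-Gal4 construct, then dosed for 24 hours. Reporter mRNA was quantified by RT-PCR, fluorescent labeling, HpaI digestion and capillary electrophoresis; gain of signal analysed vs DMSO.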

[6] = biological target: human RAR-related Orphan Receptor beta (RORb), RORB (gene 6096) (UniProt Q92753); test: ATG_RORb_TRANS: Attagene TRANS-FACTORIAL HepG2 Assay for human RAR-related Orphan Receptor beta (RORb) (AID 2283010; active = hit-call score of the fitted dose curve at least 0.9, where 1 is the maximum)
Outline: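 Readout is reporter-gene mRNA induction, detected as fluorescence after RT-PCR and capillary electrophoresis, fitted for gain of signal against DMSO controls. Transiently transfected HepG2 liver cells carrying GAL4-UAS reporter constructs were treated for 24 hours.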

[7] = read-out: E-selectin (Homo sapiens) (UniProt P16581); test: BSK_3C_Eselectin: BioMAP Diversity Plus: 3C Assay for Eselectin Biomarker Activity (AID 2283015); settings: primary human endothelial cells (HUVEC); actives raise or lower the signal
Outline: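 Primary human umbilical vein endothelial cells (3C system), read 24 h after compound addition; E-selectin measured by ELISA. Bidirectional curve fitting against DMSO baseline; cytotoxicity by parallel SRB total-protein staining.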

[8] = read-out: Monocyte Chemoattractant Protein-1 (MCP1), CCL2 (gene 6347); test: BSK_3C_MCP1: BioMAP Diversity Plus: 3C Assay for Monocyte Chemoattractant Protein-1 (MCP1) Biomarker Activity (AID 2283017); settings: primary human endothelial cells (HUVEC); actives raise or lower the signal
Outline: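 Human umbilical vein endothelial cells (3C system) exposed to chemicals for 24 h; MCP-1 quantified by ELISA against the DMSO baseline with bidirectional fitting, and parallel SRB staining used to assess cytotoxicity.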

[9] = read-out: Monocyte Chemoattractant Protein-1 (MCP1), CCL2 (gene 6347); test: BSK_4H_MCP1: BioMAP Diversity Plus: 4H Assay for Monocyte Chemoattractant Protein-1 (MCP1) Biomarker Activity (AID 2283018); settings: primary human endothelial cells (HUVEC); actives raise or lower the signal
Outline: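 ELISA read-out of MCP-1 from human vascular endothelial primary cells taken at 24 hours after compound exposure. Activity was fitted in both directions relative to DMSO, which served as negative control.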

[10] = read-out: Human Leukocyte Antigen - DR isotype (HLADR), HLA-DRA (gene 3122); test: BSK_3C_HLADR: BioMAP Diversity Plus: 3C Assay for Human Leukocyte Antigen - DR isotype (HLADR) Biomarker Activity (AID 2283019); settings: primary human endothelial cells (HUVEC); actives raise or lower the signal
Outline: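 HUVEC monoculture, HLA-DR measured by ELISA 24 h after chemical dosing. Fitted bidirectionally against DMSO baseline; parallel SRB staining assessed cytotoxicity, with 3C proliferation read by SRB at 48 h.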

[11] = read-out: Interleukin-8 (IL8), CXCL8 (gene 3576); test: BSK_3C_IL8: BioMAP Diversity Plus: 3C Assay for Interleukin-8 (IL8) Biomarker Activity (AID 2283020); settings: primary human endothelial cells (HUVEC); actives raise or lower the signal
Outline: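 ELISA read-out of IL-8 from human umbilical vein endothelium, measured 24 h after chemical dosing. Activity is expressed relative to DMSO negative control, with both increases and decreases fitted.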

[12] = read-out: Monokine induced gamma interferon (MIG), CXCL9 (gene 4283); test: BSK_3C_MIG: BioMAP Diversity Plus: 3C Assay for Monokine induced gamma interferon (MIG) Biomarker Activity (AID 2283021); settings: primary human endothelial cells (HUVEC); actives raise or lower the signal;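 as to AC50: MIG protein level measured by immunoassay in the treated endothelial cultures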
Outline: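 Read-out is ELISA detection of MIG on human umbilical vein endothelial cells, taken 24 h after dosing. Gain or loss of signal was scored relative to DMSO controls using bidirectional curve fitting.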

[13] = read-out: Pselectin, SELP (gene 6403); test: BSK_4H_Pselectin: BioMAP Diversity Plus: 4H Assay for Pselectin Biomarker Activity (AID 2283026); settings: primary human endothelial cells (HUVEC); actives raise or lower the signal
Outline: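 ELISA read-out of P-selectin on human umbilical vein endothelium after 24 h of dosing. Values derive from bidirectional fitting relative to DMSO. Parallel SRB protein staining flagged overt cytotoxicity.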

[14] = BSK_4H_SRB: Viability Assessment in the BioMAP Diversity Plus: 4H Assay (AID 2283027); settings: primary human endothelial cells (HUVEC);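 also: cells exposed to compound for 24 h before staining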;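 as to AC50: curves fitted both ways versus DMSO so AC50 may be loss or gain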
Outline: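 Human umbilical vein endothelial cells, 24 h after chemical dosing; total protein measured by 0.1% sulforhodamine B staining after 10% TCA fixation, read at 560 nm. Bidirectional fitting against DMSO.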

[15] = BSK_BE3C_SRB: Viability Assessment in the BioMAP Diversity Plus: BE3C Assay (AID 2283028); settings: primary human bronchial epithelial cells
Outline: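 Human bronchial epithelial primary cells in confluent culture, 24 h after chemical dosing; total protein by 0.1% SRB staining after 10% TCA fixation, read at 560 nm. Bidirectional fitting versus DMSO baseline.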

[16] = read-out: Thrombomodulin, THBD (gene 7056); test: BSK_3C_Thrombomodulin: BioMAP Diversity Plus: 3C Assay for Thrombomodulin Biomarker Activity (AID 2283029); settings: primary human endothelial cells (HUVEC); actives raise or lower the signal
Outline: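 Read-out is ELISA of thrombomodulin on human umbilical vein endothelium 24 h after chemical dosing. Gain or loss of signal is scored relative to DMSO. Overt cytotoxicity is checked in parallel cultures by sulforhodamine B staining.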

[17] = BSK_3C_Vis: BioMAP Diversity Plus: 3C Assay for Morphology Visualization (AID 2283025); settings: primary human endothelial cells (HUVEC);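 also: fitted both ways so gain or loss versus DMSO counts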
Outline: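 Chemicals were added to primary human umbilical vein endothelium, cells were incubated 24 h, and morphology was then visualized by light microscopy. Gain or loss of signal was fitted bidirectionally relative to DMSO.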

[18] = BSK_3C_SRB: Viability Assessment in the BioMAP Diversity Plus: 3C Assay (AID 2283023); settings: primary human endothelial cells (HUVEC);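 also: fitted both ways against DMSO so a hit may be signal rise or drop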
Outline: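 Human umbilical vein endothelial cells in the 3C system, treated 24 h. Total protein measured by 0.1% sulforhodamine B staining after 10% TCA fixation, read at 560 nm; bidirectional fit versus DMSO.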

[19] = read-out: Matrix Metallopeptidase 1 (MMP1), MMP1 (gene 4312); test: BSK_BE3C_MMP1: BioMAP Diversity Plus: BE3C Assay for Matrix Metallopeptidase 1 (MMP1) Biomarker Activity (AID 2283024); settings: primary human bronchial epithelial cells; actives raise or lower the signal
Outline: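 Human bronchial epithelial cells (BE3C system) exposed to compound for 24 h; MMP1 then quantified by ELISA. Activity was fitted in both directions relative to DMSO.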

[20] = read-out: Interleukin-1 alpha (IL1a), IL1A (gene 3552); test: BSK_BE3C_IL1a: BioMAP Diversity Plus: BE3C Assay for Interleukin-1 alpha (IL1a) Biomarker Activity (AID 2283016); settings: primary human bronchial epithelial cells; actives raise or lower the signal
Outline: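 BE3C primary human bronchial epithelium; cpd 24 h; IL-1a by ELISA; bidirectional fit vs DMSO; parallel SRB (0.1% SRB, 10% TCA fix, 560 nm) for cytotoxicity.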

Measured: AC50

human Vitamin D Receptor (VDR), VDR (gene 7421), sequence (P11473 whole entry, looked up, the tested form may be a part): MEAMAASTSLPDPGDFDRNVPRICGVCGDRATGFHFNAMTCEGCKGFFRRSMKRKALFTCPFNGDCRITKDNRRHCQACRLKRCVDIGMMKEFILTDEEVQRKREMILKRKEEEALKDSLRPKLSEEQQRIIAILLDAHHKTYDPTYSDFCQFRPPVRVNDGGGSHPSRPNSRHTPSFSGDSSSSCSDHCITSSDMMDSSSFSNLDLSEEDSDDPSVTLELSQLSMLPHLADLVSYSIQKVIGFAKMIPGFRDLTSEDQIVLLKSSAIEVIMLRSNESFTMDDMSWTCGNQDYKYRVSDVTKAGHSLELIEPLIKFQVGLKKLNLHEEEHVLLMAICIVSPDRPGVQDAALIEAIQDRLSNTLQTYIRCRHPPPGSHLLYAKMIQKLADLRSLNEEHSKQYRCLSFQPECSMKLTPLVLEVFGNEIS
human RAR-related Orphan Receptor gamma (RORg), RORC (gene 6097), sequence (P51449 whole entry, looked up, the tested form may be a part): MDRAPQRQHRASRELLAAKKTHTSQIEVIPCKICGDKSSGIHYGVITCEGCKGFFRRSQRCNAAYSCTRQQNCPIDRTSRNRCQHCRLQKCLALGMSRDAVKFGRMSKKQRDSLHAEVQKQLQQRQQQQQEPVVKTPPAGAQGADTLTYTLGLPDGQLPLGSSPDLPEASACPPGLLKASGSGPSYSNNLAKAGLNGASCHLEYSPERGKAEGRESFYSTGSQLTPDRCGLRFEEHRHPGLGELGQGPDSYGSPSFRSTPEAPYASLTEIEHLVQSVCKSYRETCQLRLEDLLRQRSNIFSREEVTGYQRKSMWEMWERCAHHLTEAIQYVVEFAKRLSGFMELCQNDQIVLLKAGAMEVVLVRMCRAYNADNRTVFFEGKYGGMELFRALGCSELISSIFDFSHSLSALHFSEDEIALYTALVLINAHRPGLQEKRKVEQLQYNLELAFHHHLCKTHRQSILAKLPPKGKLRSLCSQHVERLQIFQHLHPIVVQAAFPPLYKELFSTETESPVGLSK
Retinoic acid receptor RXR-alpha (Homo sapiens), sequence (P19793 whole entry, looked up, the tested form may be a part): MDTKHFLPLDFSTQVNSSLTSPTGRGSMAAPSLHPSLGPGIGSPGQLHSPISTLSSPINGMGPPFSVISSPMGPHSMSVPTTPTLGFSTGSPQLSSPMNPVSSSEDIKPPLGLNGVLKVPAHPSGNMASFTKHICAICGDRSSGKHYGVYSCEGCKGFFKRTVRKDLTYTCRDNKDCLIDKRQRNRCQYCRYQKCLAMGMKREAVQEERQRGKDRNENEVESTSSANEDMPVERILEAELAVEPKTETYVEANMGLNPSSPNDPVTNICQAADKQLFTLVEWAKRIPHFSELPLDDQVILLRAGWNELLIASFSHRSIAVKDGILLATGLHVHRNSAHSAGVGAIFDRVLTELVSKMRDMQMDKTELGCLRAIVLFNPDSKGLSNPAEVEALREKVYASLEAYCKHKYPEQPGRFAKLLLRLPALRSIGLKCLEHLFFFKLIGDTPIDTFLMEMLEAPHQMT
human RAR-related Orphan Receptor beta (RORb), RORB (gene 6096), sequence (Q92753 whole entry, looked up, the tested form may be a part): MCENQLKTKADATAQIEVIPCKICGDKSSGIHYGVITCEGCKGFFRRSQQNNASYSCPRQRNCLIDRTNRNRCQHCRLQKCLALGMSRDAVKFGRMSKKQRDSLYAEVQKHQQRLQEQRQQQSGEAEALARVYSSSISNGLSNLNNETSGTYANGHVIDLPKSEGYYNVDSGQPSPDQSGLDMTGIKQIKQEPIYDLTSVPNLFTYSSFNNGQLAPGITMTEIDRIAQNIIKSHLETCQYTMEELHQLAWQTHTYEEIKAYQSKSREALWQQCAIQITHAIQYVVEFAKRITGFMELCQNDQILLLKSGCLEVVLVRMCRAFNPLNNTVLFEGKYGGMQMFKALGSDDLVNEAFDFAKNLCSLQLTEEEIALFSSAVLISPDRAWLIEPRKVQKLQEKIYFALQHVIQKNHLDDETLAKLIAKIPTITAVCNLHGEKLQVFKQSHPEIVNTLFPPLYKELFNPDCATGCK
human Retinoid X Receptor beta (RXRb), RXRB (gene 6257), sequence (P28702 whole entry, looked up, the tested form may be a part): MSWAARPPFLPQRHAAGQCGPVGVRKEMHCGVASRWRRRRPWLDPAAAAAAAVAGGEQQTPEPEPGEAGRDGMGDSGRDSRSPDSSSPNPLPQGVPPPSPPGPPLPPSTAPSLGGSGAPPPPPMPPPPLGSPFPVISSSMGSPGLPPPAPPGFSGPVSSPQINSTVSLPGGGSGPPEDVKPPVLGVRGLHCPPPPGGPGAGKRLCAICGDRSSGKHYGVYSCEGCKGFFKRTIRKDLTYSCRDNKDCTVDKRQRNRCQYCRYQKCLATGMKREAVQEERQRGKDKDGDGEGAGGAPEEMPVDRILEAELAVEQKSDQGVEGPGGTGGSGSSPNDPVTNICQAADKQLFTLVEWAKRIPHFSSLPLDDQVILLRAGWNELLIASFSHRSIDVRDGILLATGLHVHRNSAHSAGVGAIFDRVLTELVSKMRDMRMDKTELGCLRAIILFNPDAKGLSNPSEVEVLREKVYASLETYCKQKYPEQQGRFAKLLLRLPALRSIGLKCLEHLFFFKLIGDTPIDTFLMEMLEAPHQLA
E-selectin (Homo sapiens), sequence (P16581 whole entry, looked up): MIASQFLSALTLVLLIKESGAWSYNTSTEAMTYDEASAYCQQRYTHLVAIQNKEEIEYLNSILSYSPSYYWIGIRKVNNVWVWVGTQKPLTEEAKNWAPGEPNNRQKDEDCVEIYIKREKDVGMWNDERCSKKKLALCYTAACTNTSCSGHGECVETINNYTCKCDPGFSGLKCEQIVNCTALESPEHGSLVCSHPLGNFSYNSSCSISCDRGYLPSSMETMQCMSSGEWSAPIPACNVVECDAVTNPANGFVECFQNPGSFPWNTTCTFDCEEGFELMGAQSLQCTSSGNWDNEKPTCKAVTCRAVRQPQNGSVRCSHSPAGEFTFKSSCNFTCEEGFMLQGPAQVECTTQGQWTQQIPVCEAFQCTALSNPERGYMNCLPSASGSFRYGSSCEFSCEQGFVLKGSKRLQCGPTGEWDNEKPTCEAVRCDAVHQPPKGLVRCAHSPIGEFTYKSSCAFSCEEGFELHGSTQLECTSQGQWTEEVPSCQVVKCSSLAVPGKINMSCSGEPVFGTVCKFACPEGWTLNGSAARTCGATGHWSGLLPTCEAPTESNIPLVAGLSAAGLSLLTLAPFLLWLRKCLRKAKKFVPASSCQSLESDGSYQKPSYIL
human Thyroid Receptor alpha (THRa1), THRA (gene 7067), sequence (P10827 whole entry, looked up, the tested form may be a part): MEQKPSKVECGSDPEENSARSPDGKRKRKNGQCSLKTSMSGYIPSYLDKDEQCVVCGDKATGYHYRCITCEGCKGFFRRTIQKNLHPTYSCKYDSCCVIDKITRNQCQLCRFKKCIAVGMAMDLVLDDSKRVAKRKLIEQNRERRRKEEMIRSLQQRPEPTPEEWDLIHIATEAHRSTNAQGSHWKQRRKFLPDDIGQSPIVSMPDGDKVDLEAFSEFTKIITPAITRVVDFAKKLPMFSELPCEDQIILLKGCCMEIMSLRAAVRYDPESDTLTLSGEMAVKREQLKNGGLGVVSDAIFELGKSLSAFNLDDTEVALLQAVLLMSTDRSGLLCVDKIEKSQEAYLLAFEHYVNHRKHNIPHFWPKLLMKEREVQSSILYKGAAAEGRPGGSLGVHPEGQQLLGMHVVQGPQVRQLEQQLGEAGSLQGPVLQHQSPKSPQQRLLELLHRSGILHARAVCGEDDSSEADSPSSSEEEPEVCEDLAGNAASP

COCCOCCC[Si](C)(O[Si](C)(C)C)O[Si](C)(C)C
active: [3] 33.4 µM
inactive: [1] | [2] | [4] | [5]

CCCCCCCCCCCCCCCCC
inactive: [6] | [3]

CC(C)OC=O
inactive: [6] | [3]

C=CC(=O)OCC(F)(F)C(F)(F)C(F)(F)COC(=O)C=C
inactive: [1] | [2] | [4] | [15] | [16]
active: [7] 19.4 µM and 32.1 µM | [8] 39.6 µM and 30 µM | [9] 30 µM and 8.24 µM | [10] 14 µM and 12.3 µM | [11] 23.9 µM and 31 µM | [12] 24.7 µM and 22.7 µM | [13] 11.2 µM and 8.07 µM | [14] 25 µM and 33.8 µM | [16] 18 µM

O=C=Nc1cccc2c(N=C=O)cccc12
active: [9] 502 nM
not listed: [1] | [2] | [3] | [5] | [18] | [19] | [20]
inactive: all other assays above

NS(=O)(=O)C(F)(F)C(F)(F)C(F)(F)C(F)(F)C(F)(F)C(F)(F)F
active: [10] 22.6 µM and 24.2 µM | [18] 49.4 µM and 44.3 µM | [19] 30 µM and 33.2 µM | [14] 37.2 µM and 30 µM
not listed: [1] | [2] | [3] | [17] | [20]
inactive: all other assays above

O=S(=O)(O)c1ccc(Cl)cc1
inactive: [6] | [5]

FC(F)(F)C(F)(F)C(F)(F)CC1CO1 (configuration not stated)
not listed: [3] | [6] | [10] | [16] | [17] | [18] | [19]
inactive: all other assays above

CO[Si](C)(CCC(F)(F)C(F)(F)C(F)(F)C(F)(F)C(F)(F)C(F)(F)F)OC
not listed: [6] | [10] | [17] | [19]
inactive: all other assays above

Nc1cccnc1N
inactive: [1] | [2] | [3] | [4]

C#CC(O)CCC (configuration not stated)
inactive: [6] | [3]

CCCCCCCC/C=C\CCCCCCCC(=O)N(C)CC(=O)O
inactive: [1] | [2] | [3] | [4]

F[Si-2](F)(F)(F)(F)F
inactive: [1] | [2] | [3] | [4] | [5]
